RPL19A TOR yeast: RPL19A-GFP expression modulators in yeast, primary screen, cell-based, S. cerevisiae, multiplex flow cytometry, MLPCN. S. cerevisiae RPL19A-GFP strain, 3 h; active compounds read low. percent response vs DMSO, % at 10 µM. 330,000 tested, 0.3% active;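 active = percent response vs DMSO below 50%; inconclusive = fewer than 70 events counted for the yeast strain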;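 also: median channel GFP fluorescence of the barcoded RPL19A-GFP strain; ratio of sample median GFP to plate DMSO average so 100% = DMSO; lower means less RPL19A-GFP as with rapamycin TOR inhibition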
CIT2 TOR yeast: modulators of CIT2-GFP expression in yeast, primary screen, S. cerevisiae, GFP fusion, multiplex flow cytometry, MLPCN library; S. cerevisiae CIT2-GFP strain, 3 h; 100 means same as DMSO wells; GFP response vs DMSO, % at 10 µM; 320,000 tested, 0.065% active;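 active = GFP response relative to DMSO above a set limit, near the screen mean plus 3 SD, cut at about 150% in these data; inconclusive = Fewer than 70 cells measured for a yeast strain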;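 also: ratio of well median GFP fluorescence to mean of DMSO wells on the plate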
LAP4-GFP MLPCN: modulators of LAP4-GFP expression in yeast, primary screen, S. cerevisiae, multiplex flow cytometry, MLPCN library; 3 h; median GFP as percent of DMSO wells; GFP response vs DMSO, % at 10 µM; 320,000 tested, 0.34% active; AID 2023, 2009;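 active = GFP response vs DMSO above a set limit, about the screen mean plus 3 SD, cut at about 150% in these data; inconclusive = under 70 cell events counted for the yeast strain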
AGP1 TOR yeast: modulators of AGP1-GFP expression in yeast TOR pathway, primary screen, cell-based, multiplex flow cytometry, S. cerevisiae, MLPCN library. GFP response vs DMSO, % at 10 µM. 320,000 tested, 0.02% active. 3 h; GFP as percent of DMSO wells;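 active = GFP response relative to DMSO above a set limit, near screen average plus 3 SD, cut at about 150% in these data; inconclusive = fewer than 70 cells counted for the yeast strain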;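 also: median GFP channel fluorescence of the gated AGP1 strain per well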
MEP2 TOR yeast: modulators of MEP2-GFP levels in yeast, primary screen, S. cerevisiae, multiplex flow cytometry, MLPCN library; S. cerevisiae MEP2-GFP strain, 3 h; 100% = DMSO control level; GFP response vs DMSO, % at 10 µM; 330,000 tested, 0.51% active; AID 2016, 2009;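 active = GFP response versus DMSO above a set limit, roughly screen mean plus 3 SD, cut at about 180% in these data; inconclusive = fewer than 70 cells counted for a yeast strain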;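 also: median GFP fluorescence of the barcode-gated MEP2-GFP cells per well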
Numbers without * were called inactive; ? = inconclusive; . = no result given; [ ] = dose if it differs, or a comment. Sampled rows, rich in hits. Any-hit rate of the full collection: about 0.92%.

SMILES	RPL19A TOR yeast	CIT2 TOR yeast	LAP4-GFP MLPCN	AGP1 TOR yeast	MEP2 TOR yeast
O=C(NCC(c1ccco1)N1CCN(c2ccc(F)cc2)CC1)C1CCCCC1 (stereo unspecified)	97	94	98	101	103
CCOc1cc(CNCC2CCCN2CC)cc(Cl)c1OC (stereo unspecified)	45*[may fluoresce violet]	?	93	26	223*[may fluoresce violet]
CCN(CCS(=O)(=O)c1ccc(Br)cc1)Cc1nc2ccccc2c(=O)[nH]1	93	89	92	88	91
CCOc1ccc(CN(C)c2nc(-c3cccnc3)nc3ccccc23)cc1OC	48*[may fluoresce violet]	?	84	?	259*[may fluoresce violet]
CCC(=O)NC(c1ccccc1OC)c1ccc2cccnc2c1O (stereo unspecified)	100	98	95	116	102
CSc1ccc(/C=C/C(=O)c2c(O)cc(C)oc2=O)cc1	103	99	110	97	103
N#CC1=C(N)Oc2c(oc(CO)cc2=O)C1c1ccccc1[N+](=O)[O-] (stereo unspecified)	96	101	104	93	90
Cc1ccc(NC(=O)/C(C#N)=C/c2ccc(C)s2)c(C)c1	56	?	115	?	468*[may fluoresce violet]
COc1ccccc1N(CC(=O)NCc1ccccc1C)S(=O)(=O)c1ccc(C)cc1	?	?	?	?	206*[may fluoresce red and violet]
CN1CCCC1CCNc1ccc2c(=O)c3ccccc3oc2c1 (stereo unspecified)	44*[may fluoresce violet]	?	99	37	342*[may fluoresce violet]
CC(C)Nc1ncnc2c1cnn2Cc1ccc(Cl)cc1	64	?	90	15	247*[may fluoresce violet]
O=C1CNC(=O)N1	40*[may fluoresce violet]	?	88	?	236*[may fluoresce violet]
Cc1cc(Cl)ccc1OCCCC(=O)N1CCCCC1	101	101	103	102	105
CC(=O)c1ccc(S(=O)(=O)NCc2ccc(C(=O)NCC(c3ccccc3)N(C)C)cc2)cc1 (stereo unspecified)	105	98	92	104	106
COc1cc(NC(=O)CCc2c(C)noc2C)c(Cl)cc1C(=O)O	102	109	93	100	103
CCS(=O)(=O)N1CCN(S(=O)(=O)c2ccc3c(c2)OCCO3)CC1	40*[may fluoresce violet]	?	114	?	?
CCc1nnc2n1N=C(c1ccc(Cl)cc1)CS2	29*[may fluoresce violet]	?	74	?	744*[may fluoresce violet]
CCCN(c1ccccc1F)S(=O)(=O)c1cc(-c2cc(C)no2)ccc1OC	47*	96	89	13	134
O=C1/C(=C/c2ccc(N3CCCC3)cc2)NC(=S)N1C1CC1	42*[may fluoresce violet]	?	83	?	329*[may fluoresce violet]
CC(C)(C)C(=O)/C=c1\s/c(=C\c2ccc(-c3ccc([N+](=O)[O-])cc3)o2)c(=O)n1CC(=O)NC(N)=O	91	152*	128	114	118
O=C(Nc1ccc(Cn2nnc3ccccc32)cc1)c1ccco1	14*[may fluoresce violet]	?	77	?	294*[may fluoresce violet]
O=c1cc(C(F)(F)F)[nH]c2c(C(F)(F)F)cccc12	111	107	105	95	110
Cc1cccc(N2CCN(C(=O)C3CCC(=O)N(C4CC4)C3)CC2)c1C (stereo unspecified)	107	109	102	113	112
Cc1oc2cc([N+](=O)[O-])c(O)c([N+](=O)[O-])c2c1C(=O)c1ccc(Cl)cc1	95	76	120	91	92
COc1ccccc1OCC(=O)Nc1ccc(S(=O)(=O)Nc2onc(C)c2C)cc1	46*[may fluoresce violet]	?	78	?	311*[may fluoresce violet]
SMILES	RPL19A TOR yeast	CIT2 TOR yeast	LAP4-GFP MLPCN	AGP1 TOR yeast	MEP2 TOR yeast
CN(C)CCCNc1cc(C(C)(C)C)nc2c(-c3ccc(Cl)cc3)cnn12	56	61	186*	81	151
Cc1ccc(C)c(NC(=O)COC(=O)CCCN=C2NS(=O)(=O)c3ccccc32)c1	97	93	94	97	90
COc1ccccc1N1CCN(CC(O)c2ccccc2)CC1 (stereo unspecified)	46*[may fluoresce violet]	?	79	?	290*[may fluoresce violet]
C=CCn1c(C)cc(C(=O)CN2C(=O)NC3(CCCc4ccccc43)C2=O)c1C (stereo unspecified)	27*[may fluoresce violet]	?	91	?	437*[may fluoresce violet]
CC(=O)c1ccc(OCCCC(=O)NCCc2ccc(C(F)(F)F)cc2)cc1	100	103	97	97	106
Cc1ccc(NC(=O)NC(=O)CN2CCCC2c2ccc3c(c2)OCCO3)cc1C (stereo unspecified)	96	101	101	99	97
O=C(Cc1ncon1)Nc1ccc(F)c(F)c1F	33*[may fluoresce violet]	?	84	?	185*[may fluoresce violet]
CN(Cc1ccccc1F)c1nc(-c2cccnc2)nc2ccccc12	92	83	68	79	88
O=C1/C(=C/c2ccncc2)SC(=S)N1C1CCCCC1	96	83	112	96	102
CC(=O)Nc1ccc(-c2nnn(CC(=O)c3ccc(F)cc3)n2)cc1Cl	96	93	88	103	95
COc1ccc(S(=O)(=O)N2CCN(c3nn(C)c(=O)n(C)c3=O)CC2)cc1	103	102	104	103	109
O=c1oc2c(CN3CCN(CCO)CC3)c(O)ccc2cc1-c1ccccn1	40*[may fluoresce violet]	?	?	?	?
O=C(NC(=S)NCCN1CCOCC1)c1cccc(Cl)c1	24*[may fluoresce violet]	?	109	?	218*[may fluoresce violet]
Cc1noc(-c2ccc(C(F)(F)F)cc2)c1NC(=O)Nc1ccc(Cl)cc1	99	94	104	103	98
CC(C)(CNc1ccc(C(F)(F)F)cc1[N+](=O)[O-])N1CCOCC1	101	103	95	101	101
O=C(CCCC(=O)OCC1CCCO1)OCC1CCCO1 (stereo unspecified)	53	?	100	.	281*[may fluoresce violet]
COc1ccc(C2N(c3ccccc3)C(=O)C2(F)F)cc1OC (stereo unspecified)	99	107	97	100	110
CC(OC(=O)CNS(=O)(=O)c1ccc(C#N)cc1)C(=O)Nc1cccc(C#N)c1 (stereo unspecified)	100	96	117	112	97
C/C(=N\NC(=O)c1c(Br)c(C)nn1C)c1cccc(NC(=O)c2ccccc2C)c1	101	94	96	100	103
COc1cc(C2Nc3ccc4ccccc4c3C3=C2C(=O)CC(C)(C)C3)ccc1OC(C)C(=O)O (stereo unspecified)	102	94	97	98	106
